Source: PubChem BioAssay
TIM10 inh – TIM10 yeast growth inhibition. S. cerevisiae TIM10 strain growth, BacTiter-Glo luminescence, 24 h. inhibition, % at 10 µM. 1.4% of 330,000 active. AID 463195;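 active = inhibition of 40% or more at the single tested concentration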;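 also: wild-type TIM10 isogenic control strain grown at permissive 25 °C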
SKKanGAS inh – blocks kanamycin growth of S. pyogenes SKKanGAS strain. BacTiter-Glo, 6 h. inhibition, % at 7.5 µM. 1.3% of 300,000 active. AID 1662;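 active = mean replicate score, as percent of positive control median, at least 50; inconclusive = mean below 50 but one replicate at or above 50; inactive = mean and every replicate below 50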;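 also: strain carries kanamycin resistance gene driven by streptokinase promoter and grows in 40 µg/ml kanamycin; loss of luminescence reflects streptokinase promoter inhibition or plain growth inhibition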
PfHsp90 set2 – reduces growth (ATP signal) of yeast expressing P. falciparum Hsp90; S. cerevisiae expressing PfHsp90, BacTiter-Glo ATP, 48 h; yeast lacking PDR1 and PDR3 efflux regulators; inhibition, % at 9.4 µM; 0.32% of 310,000 active; AID 504621;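 active = every replicate shows inhibition above about 80%, whatever the replicate mean, limit read from the data; inconclusive = mean inhibition reaches the set limit but some replicate falls short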
tim10-1 inh – tim10-1 yeast growth inhibition; AID 463190; S. cerevisiae tim10-1 ts strain growth, BacTiter-Glo, 24 h; 2.2% of 330,000 active; inhibition, % at 20 µM;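 active = inhibition of at least 40%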;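 also: mutant grown at 25 °C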
tim23-1 inh – growth inhibitors of tim23-1 mutant yeast | AID 463212 | inhibition, % at 20 µM | S. cerevisiae tim23-1 growth, BacTiter-Glo luminescence, 24 h | 1.3% of 330,000 active;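 active = growth inhibition of the mutant yeast at or above 50%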;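 also: temperature-sensitive mutant grown at 25 °C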
Calb FLC – C. albicans growth modulation with fluconazole; C. albicans CaCi-2 (fluconazole-resistant clinical isolate) + fluconazole, Alamar Blue growth, 48 h; AID 1979; growth inhibition, % (no concentration beside the values); 0.57% of 300,000 active;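 active = growth inhibition above about 58% in most replicates, limit read from the data, passing the limit was not always enough; inconclusive = exactly half the replicates above a set limit; inactive = most replicates below a set limit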;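 also: all wells also contain fluconazole at 8 µg/ml as a sub-toxic cotreatment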
Each line names hits and unclear results; the compound was inactive in the other large screens. Shown are actives, neighbours in structure and some others; about 4.7% of the full set was active somewhere.

CC(C)C(=O)NC(c1cccc([N+](=O)[O-])c1)c1ccc2cccnc2c1O (stereo unspecified)	PfHsp90 set2 119.0
O=C(NCCc1cscn1)C1CCC(=O)N(Cc2ccc(Cl)cc2)C1 (stereo unspecified)	none
CCCc1cc(=O)[nH]c(SCC(=O)Nc2ccc(Br)cc2Br)n1	Calb FLC 60
CC(C)(C)C(=O)NCc1ccc(C(=O)CSc2nnc(-c3ccncc3)n2C2CC2)s1	none (no result: SKKanGAS inh, PfHsp90 set2, Calb FLC)
OCCc1c[nH]c2ccc(C(F)(F)F)cc12	none
CCn1cc(C(=O)NC(=S)Nc2ccccc2Br)cn1	SKKanGAS inh 51.4
Cc1ccc(OCC(=O)NNC(=O)c2ccccc2OCc2c(C)noc2C)cc1	none (no result: PfHsp90 set2)
Oc1c(C=Nc2cccc3cccnc23)sc2ccccc12	SKKanGAS inh 94 (no result: PfHsp90 set2)
O=C(c1ccc(C(=O)N2CCN(c3ccccc3F)CC2)nc1)N1CCN(c2ccccc2F)CC1	Calb FLC 95
O=C(/C=C/c1ccco1)Oc1cc(Br)cc(/C=N/NC(=O)c2ccccc2O)c1	SKKanGAS inh 88, Calb FLC 90 (no result: TIM10 inh, tim10-1 inh, tim23-1 inh)
COc1ccc(N2C(=O)CC(Sc3n[nH]c(-c4ccccc4)n3)C2=O)cc1 (stereo unspecified)	none
COc1ccc2[nH]c3c(c2c1)CCN1C(=O)C(CC(=O)NCc2ccco2)C[C@H](C(=O)N2CCOCC2)[C@@]31CCC1CCCC1 (stereo partly specified)	none (no result: SKKanGAS inh, Calb FLC)
COc1cc2c(cc1OC)[C@@H](NC(=O)CCc1ccccc1)[C@H](OCc1ccccc1)C2	none (no result: SKKanGAS inh, Calb FLC)
O=C(CSc1ccccc1)Nc1nnc(-c2ccco2)o1	none (no result: PfHsp90 set2)
CCOC(=O)c1sc(NC(=S)NC(=O)C2CCCC2)cc1C	none
COc1c(Br)cc([N+](=O)[O-])c(OC)c1C(=O)NC(=O)Nc1c(Cl)cccc1Cl	Calb FLC 84.4
Cc1ccc2[nH]c(O)c(N=Nc3nc4ccccc4s3)c2c1	SKKanGAS inh 108.1
c1ccc(N(c2ccccc2)c2nc(N3CCCC3)nc(-n3ccnc3)n2)cc1	SKKanGAS inh 79
O=C(N/N=C/c1ccc(Cl)cc1Cl)Nc1ccccc1	Calb FLC 117 (no result: SKKanGAS inh)
COc1ccc(S(=O)(=O)N2CCC(C(=O)N[C@H](C(=O)NC3CCCC3)C(C)C)CC2)cc1	none
CCOc1ccc2ccccc2c1/C=N/NC(=O)c1ccncc1	Calb FLC inconclusive
O=c1cc2c(nn1Cc1ccc(F)cc1)-c1ccccc1CC2	none
Cc1cc(C(F)(F)F)c2c(n1)sc1c(O)cc(=O)[nH]c12	SKKanGAS inh 50
CC(=O)Nc1ccc2c(c1)Cc1cc(N3C(=O)C=CC3=O)ccc1-2	PfHsp90 set2 115.8 (no result: TIM10 inh, SKKanGAS inh, tim10-1 inh, tim23-1 inh, Calb FLC)
CS(=O)(=O)c1ccccc1-c1nnc(NC(=O)c2ccc3ncsc3c2)o1	none
CC(/C=C/c1ccc(N(C)C)cc1)=N\N=C1\NC(=O)CC(C(=O)Nc2ccccc2)S1 (stereo unspecified)	SKKanGAS inh 75
Cc1ccc(/C=C/C2=Cc3c(sc(NC(=O)CSc4n[nH]c(N)n4)c3C#N)C(C)(C)C2)o1	SKKanGAS inh 55 (no result: PfHsp90 set2)
Cc1cc(C)c(C(=O)Nc2ccc(Br)c(C(F)(F)F)c2)c(C)c1	SKKanGAS inh 71.6
COc1cc(OC)cc(C(=O)NNC(=O)Cc2ccc(OC)c(S(=O)(=O)N3CCOCC3)c2)c1	Calb FLC 109.5
CC(NC(=O)c1ccc(Br)cc1)c1ccc2c(c1)CCCC2 (stereo unspecified)	PfHsp90 set2 105
CN(C)S(=O)(=O)c1ccc(-c2csc(N/N=C/c3ccc(O)cc3)n2)cc1	SKKanGAS inh 65
Cc1ccc(-n2c(C)cc(/C=C3\SC(=O)NC3=O)c2C)cc1	none (no result: Calb FLC)
COc1ccc2ncc(S(=O)(=O)c3ccccc3)c(N3CCC4(CC3)OCCO4)c2c1	none
CCCCN(CCCC)S(=O)(=O)c1ccc(C(=O)Nc2nnc(COC)o2)cc1	SKKanGAS inh 91.7, Calb FLC 88.2
Cn1c(=O)c(C#N)c(-c2ccc(F)cc2)c2cc(C(=O)c3cc(Cl)cc(Cl)c3O)cnc21	SKKanGAS inh 98.8
COC(=O)c1ccccc1NC(=O)CN1CCC(n2nnc3cc(C(F)(F)F)ccc32)CC1	none
CC(=O)c1ccc(N2CCN(C(=O)c3cc(-c4cccnc4)nc4ccc(Br)cc34)CC2)cc1	none
CC(=O)Oc1c(I)cc(I)cc1C(=O)Nc1ccc(Cl)cc1	SKKanGAS inh 124 (no result: PfHsp90 set2)
Cc1ccc(-n2[nH]c(C)c(/C=N/NC(=O)c3ccc(O)cc3O)c2=O)cc1	SKKanGAS inh 102
O=c1cc(CN2CCN(Cc3ccccc3)CC2)c2ccc(O)c(O)c2o1	Calb FLC 88
Cc1ccc(OCC(=O)N/N=C\c2c(C)[nH]n(-c3ccccc3)c2=O)c([N+](=O)[O-])c1	Calb FLC 106
COc1cc(N=C2C(=O)N3c4c(cccc42)C(C)=CC3(C)C)cc(OC)c1	none
CC(/C=C/c1ccc(N(C)C)cc1)=N/N=C1/NC(=O)CC(C(=O)Nc2ccc(Cl)cc2)S1 (stereo unspecified)	SKKanGAS inh 95
Cc1noc(C)c1C(=O)Nc1nc2ccc(S(C)(=O)=O)cc2s1	none
Cc1ccc(S(=O)(=O)N2CCC(C(=O)OCC(=O)N3CCC(C)CC3)CC2)cc1C	none (no result: PfHsp90 set2)
O=C1NC2(CCCC2)C(=O)N1CC(=O)N(Cc1ccccc1)c1ccccc1	none
O=C(NCc1nc(-c2ccc(C(F)(F)F)cc2)no1)Nc1cc(Cl)cc(Cl)c1	SKKanGAS inh 109
O=C(COc1ccccc1)NNC(=S)NC(=O)c1ccccc1	SKKanGAS inh 75
COc1ccccc1NC(=O)Nc1nc(CC(=O)NCc2ccc(F)cc2)cs1	none (no result: PfHsp90 set2)
Cc1ccc(C(=O)Nc2ncc([N+](=O)[O-])s2)cc1	none (no result: TIM10 inh, tim10-1 inh, tim23-1 inh)
Cc1cc(-c2nnc3n2N=C(c2ccc(-c4ccccc4)cc2)CS3)n[nH]1	none
O=C(CSc1nc2ccccc2[nH]1)Nc1nc(-c2cccc(Br)c2)cs1	SKKanGAS inh 80.2
O=[N+]([O-])c1ccc(Nc2nc(NCCO)nc(N3CCCC3)n2)cc1	SKKanGAS inh 97
Cc1cc(=O)oc2c(C(=O)/C=C/c3ccccc3)c(O)ccc12	none
CCOc1ccc(CCNC(=O)CSCC(=O)Nc2ccc(OC)cc2)cc1OCC	none (no result: SKKanGAS inh, Calb FLC)
COc1ccc(C)cc1NC(=O)CN1C(=O)COc2ccc(S(=O)(=O)N3CCC(C)CC3)cc21	none
O=C(NNC(=O)C12CC3CC(CC(C3)C1)C2)c1cnccn1	Calb FLC 104.0
O=[N+]([O-])c1cccc(C2(O)COc3ccccc3O2)c1 (stereo unspecified)	none
CCN1CCN(Cc2ccc(NC(=O)c3cc(NC(=O)C(=O)c4c[nH]c5ccccc45)cc(OC)c3)cc2C(F)(F)F)CC1	SKKanGAS inh 98.8
COc1ccc(/C(N)=N/OC(=O)CN(C)S(=O)(=O)c2ccccc2)cc1	none (no result: SKKanGAS inh, Calb FLC)
O=C(O)c1ccc(-c2nc(-c3ccc(Cl)cc3)cs2)cc1	Calb FLC 91 (no result: TIM10 inh, tim10-1 inh, tim23-1 inh)
O=C1OC(c2ccc(Cl)cc2)=N/C1=C\C=C\c1ccco1	none
Cc1ccc(C)n1-c1sc2c(c1C#N)CCC(C)C2 (stereo unspecified)	SKKanGAS inh 62.2
COc1cccc(N2CCN(S(=O)(=O)c3ccc4c(c3)NC(=O)CS4)CC2)c1	none
